A word on the AC50: it is the concentration at which the activity in the assay is half-maximal.

Calls of active or inactive are those of the source. How the source made its calls: active means hit-call score of the fitted dose curve at least 0.9, where 1 is the maximum; inactive means score below 0.9.

Read-out in this assay: Interleukin-8 (IL8), CXCL8 (gene 3576)
The assay is described as follows: BSK_hDFCGF_IL8: BioMAP Diversity Plus: hDFCGF Assay for Interleukin-8 (IL8) Biomarker Activity (AID 2283058). To be noted: primary human foreskin fibroblasts; actives raise or lower the signal. How it is done:
BSK_hDFCGF is a cell-based, multiplexed-readout assay that uses foreskin fibroblast, a human skin primary cell, with measurements taken at 24 hours after chemical dosing in a 96-well plate.BSK_hDFCGF_IL8 is an assay component measured in the BSK_hDFCGF assay. It measures IL-8 antibody related to regulation of gene expression using ELISA technology.Data from the assay component BSK_hDFCGF_IL8 was analyzed into 1 assay endpoint. This assay endpoint, BSK_hDFCGF_IL8, was analyzed with bidirectional fitting relative to DMSO as the negative control and baseline of activity. Using a type of binding reporter, gain or loss-of-signal activity can be used to understand changes in the signaling as they relate to the gene CXCL8. Furthermore, this assay endpoint can be referred to as a primary readout, because this assay has produced multiple assay endpoints where this one serves a signaling function. To generalize the intended target to other relatable targets, this assay endpoint is annotated to the cytokine intended target family, where the subfamily is interleukins.
The levels of cell surface (or secreted, indicated by the prefix "s") biomarker endpoints were measured by ELISA. Overt cytotoxicity to cells in confluent adherent cultures (all systems other than the BT system) was assessed by measuring total protein levels using sulforhodamine B (SRB) staining in parallel cultures at the time of biomarker measurements, indicated as SRB endpoints. For proliferation assays for adherent cell types, individual cell types are cultured at sub-confluence and relative cell numbers quantified by SRB staining at time points optimized for each system (48 h: 3C and CASM3C systems; 72 h: BT and HDF3CGF systems; 96 h: SAg system). SRB was performed by staining cells with 0.1% SRB after fixation with 10% TCA and reading wells at 560 nm.Viability and proliferation of PBMC (T cells) was quantified by Alamar Blue reduction for the SAg and BT systems. For PBMC viability (referred to as PBMC Cytotoxicity within the assay endpoint names), cells were plated (75,000/well in a 96-well plate) and then chemical samples added for 1 h before addition of activators, SEB and TSST-1 (20 ng/mL final concentration each). Cells were incubated for 90 h. Then, Alamar Blue (20 uL/well) (Invitrogen, Cat DAL1100) was added for 6 h, and the plates were read with a fluorescence microplate reader at 546/580 nm (excitation/emission). For PBMC proliferation, cells were plated and activated as above but incubated for only 16 h prior to addition of Alamar Blue. Plates were read after 6 h.
As to `CC(COc1ccc(Oc2ccccc2)cc1)Oc1ccccn1` (stereo not given), the outcome was inactive.
Take `Cc1ccn2nc(S(=O)(=O)Nc3c(F)cccc3F)nc2n1`: the outcome was inactive.
In the case of `CCC(=NOC/C=C/Cl)C1=C(O)CC(C2CCOCC2)CC1=O` (stereo not given), the result was inactive.
Same read-out and setting: with `CN(C)C(=O)Nc1cccc(C(F)(F)F)c1` the entry was “inactive”; with `CNC(=O)ON=C(SC)C(=O)N(C)C`, “inactive”; with `COc1ccc(C(=CC(=O)N2CCOCC2)c2ccc(Cl)cc2)cc1OC`, “inactive”.
For the compound `CCNc1nc(Cl)nc(NC(C)(C)C#N)n1`, the outcome was inactive.
Consider `CN1COCN(Cc2cnc(Cl)s2)C1=N[N+](=O)[O-]`, for which the result was inactive.
In the case of `CN(C)NC(=O)CCC(=O)O`, the outcome was inactive.
Take `CCC(=O)Nc1ccc(Cl)c(Cl)c1`: the outcome was inactive.
Consider `CC(C)=CC1C(C(=O)OCN2C(=O)C3=C(CCCC3)C2=O)C1(C)C` (stereo not given), for which the outcome was inactive.
On the same count and under the same terms, with `CC(C1CC1)C(O)(Cn1cncn1)c1ccc(Cl)cc1` (stereo not given) the entry was “inactive”.
For `O=C(O)c1cc(Oc2ccc(C(F)(F)F)cc2Cl)ccc1[N+](=O)[O-]`, the outcome was inactive.
`CCCCOC(=O)[C@@H](C)Oc1ccc(Oc2ccc(C#N)cc2F)cc1`: the result was inactive.
Still for that read-out and setting: the same measure for `CCc1cccc(CC)c1N(COC)C(=O)CCl`: “inactive”; for `CON=C(C(=O)OC)c1ccccc1CON=C(C)c1cccc(C(F)(F)F)c1`: “inactive”.
As for `Nc1c(Cl)cc([N+](=O)[O-])cc1Cl`, the outcome was inactive.
Turning to `N#CSCSC#N`, the concentration at half-maximal activity (AC50) is 3.03 µM (active).
Regarding `CC(=NC#N)N(C)Cc1ccc(Cl)nc1`, the result was inactive.
Same read-out and setting: the same measure for `CNC(=O)Oc1cccc2c1OC(C)(C)O2`: “inactive”; for `C#CC(C)(C)NC(=O)c1cc(Cl)cc(Cl)c1`: “inactive”.
Consider `C#CCC1=C(C)C(OC(=O)C2C(C=C(C)C)C2(C)C)CC1=O` (stereo not given), for which the AC50 was 37.8 µM (active).
On to `COP(=O)(NC(C)=O)SC` (stereo not given), for which the result was inactive.
On to `CCc1cccc(C)c1N(C(=O)CCl)C(C)COC` (stereo not given), for which the result was inactive.
On to `COP(=O)(OC)SCn1c(=O)oc2cc(Cl)cnc21`, for which the AC50 is 30.8 µM (active).
Take `CCOP(=O)(OCC)Oc1cc(C)nc(C(C)C)n1`: the outcome was inactive.
For `CCCOCC(=Nc1ccc(Cl)cc1C(F)(F)F)n1ccnc1`, the AC50 was 38.3 µM (active).
`CC(C)N(C(=O)SCC(Cl)=C(Cl)Cl)C(C)C`: the AC50 is 33.6 µM (active).
Consider `C=C(C)[C@H]1Cc2c(ccc3c2O[C@@H]2COc4cc(OC)c(OC)cc4[C@@H]2C3=O)O1`, for which the result was inactive.
Turning to `FC(F)C(F)(F)OCC(Cn1cncn1)c1ccc(Cl)cc1Cl` (stereo not given), the result was inactive.
Turning to `CC[C@H](C)[C@H]1O[C@]2(C=C[C@@H]1C)C[C@@H]1C[C@@H](C/C=C(\C)[C@@H](O[C@H]3C[C@H](OC)[C@@H](O[C@H]4C[C@H](OC)[C@@H](NC)[C@H](C)O4)[C@H](C)O3)[C@@H](C)/C=C/C=C3\CO[C@@H]4[C@H](O)C(C)=C[C@@H](C(=O)O1)[C@]34O)O2`, the concentration at half-maximal activity (AC50) is 6.99 µM (active).
As to `CCc1cnc(C2=NC(C)(C(C)C)C(=O)N2)c(C(=O)O)c1` (stereo not given), the result was inactive.
On the same count and under the same terms, the same measure for `CCOP(=S)(OCC)Oc1ccc([N+](=O)[O-])cc1`: “inactive”.
As to `Nc1nc(N)nc(NC2CC2)n1`, the outcome was inactive.
As to `CN(C)[C@@H]1C(=O)C(C(N)=O)=C(O)[C@@]2(O)C(=O)C3=C(O)c4c(O)cccc4[C@@](C)(O)[C@H]3[C@H](O)[C@@H]12`, the result was inactive.
`COP(=O)(OC)OC(Br)C(Cl)(Cl)Br` (stereo not given): the concentration at half-maximal activity (AC50) was 37.8 µM (active).
For the compound `CNc1cnn(-c2cccc(C(F)(F)F)c2)c(=O)c1Cl`, the outcome was inactive.
`CCCCSP(=O)(SCCCC)SCCCC`: the result was inactive.
Take `C[N+]1(C)CCCCC1`: the outcome was inactive.
For the compound `CCCSP(=O)(OCC)Oc1ccc(Br)cc1Cl` (stereo not given), the result was inactive.

The values are drawn from PubChem BioAssay (EPA / NIEHS).
